In all, about 2,400 compounds went through this assay and about 2,000 (83%) were called active.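 How the source made its calls: active means inhibition above the solvent-only control well mean plus 3 SD, limit set per screening run (cut at about 23% in these data); inactive means the rest.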 The set was probably picked from earlier hits. These entries were drawn from the full list.
Molecular target: Guanyl-specific ribonuclease T1 (Aspergillus oryzae (strain ATCC 42149 / RIB 40)) (UniProt P00651)
Assay: RNase T1 inhibitors, counter-screen for TPT1 inhibitor project, biochemical, fluorescence polarization (AID 2153);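 further: plate controls were DMSO wells with enzyme for no effect and wells without RNase T1 for full effect; inhibitors block cleavage so intact labeled substrate keeps polarization high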
Conditions: RNase T1 cleavage, 1536-well, at 5 µM, hits give high values

Sequence of Guanyl-specific ribonuclease T1 (Aspergillus oryzae (strain ATCC 42149 / RIB 40)) (P00651 whole entry, looked up): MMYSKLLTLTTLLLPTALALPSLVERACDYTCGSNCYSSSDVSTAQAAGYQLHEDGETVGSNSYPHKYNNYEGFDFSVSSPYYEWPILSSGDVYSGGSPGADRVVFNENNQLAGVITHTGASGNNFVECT

Row | Compound | inhibition
1 | CC1=CC2=NC(=O)/C(=C/c3coc4ccccc4c3=O)C(=N)N2O1 | 45.6% (active)
2 | Cc1cc(/C=N/Nc2ccc([N+](=O)[O-])cn2)c(C)n1-c1cccc(C(=O)O)c1 | 62.8% (active)
3 | CC[n+]1cc(C)ccc1/C=C/c1ccc(N(C)C)cc1 | 51.2% (active)
4 | Cc1cccc(NC(=O)c2ccc(COc3ccccc3[N+](=O)[O-])o2)n1 | 8.35% (inactive)
5 | Cc1c(CC(=O)N2CCN(C(=O)C3COc4ccccc4O3)CC2)c(=O)oc2c(O)c(O)ccc12 (configuration not stated) | 8.71% (inactive)
6 | O=C(Nc1ccc(S(=O)(=O)Nc2nccs2)cc1)c1cc(-c2ccncc2)nc2ccccc12 | 64.3% (active)
7 | COc1ccccc1/C=N/Nc1nc(C)c(C(C)=O)s1 | 39.1% (active)
8 | CC(C)(C)c1ccc(/C=C2\Oc3c(ccc(O)c3CN3CCN(CCO)CC3)C2=O)cc1 | 45.6% (active)
9 | CCOc1nnc(C)c2c(C)n(-c3cccc(Cl)c3)nc12 | 88.4% (active)
10 | CC(C)c1ccc(Nc2nnc(SCC(=O)c3nnc(-c4ccccc4)o3)s2)cc1 | 29.1% (active)
11 | N#C/C(=C(/O)COC(=O)COc1ccc(Cl)cc1)c1nc2ccccc2[nH]1 | 50.6% (active)
12 | N#C/C(=C/c1ccc(N2CCCCC2)o1)C(=O)NCCc1c[nH]c2ccccc12 | 170% (active)
13 | O=S(=O)(O)Oc1c[nH]c2ccccc12 | 49.5% (active)
14 | O=C(C[n+]1cc(Br)cc2ccccc21)c1ccc(F)cc1 | 54.2% (active)
15 | Cc1ccc(-n2c(C)cc(/C=N/Nc3ccc([N+](=O)[O-])cn3)c2C)c(C)c1 | 76.1% (active)
16 | CN1C(=O)/C(=C/C=C2\SCCN2C)OC1=S | 165% (active)
17 | Cc1c(C(=O)OC(C)C)sc(NC(=O)c2cccnc2)c1C#N | 38.8% (active)
18 | Cc1ccc(Nc2ccccc2N)cc1 | 36% (active)
19 | COC(=O)c1[nH]c2cccc(C)c2c1NC(=O)CN1CCCc2ccccc21 | 29.8% (active)
20 | CC(=O)n1c(C=Nc2ccccc2)c(O)c2ccccc21 | 84.6% (active)
21 | COc1ccc(C2=NN(C(=O)c3ccccc3C(=O)O)C(c3ccccc3O)C2)cc1 (configuration not stated) | 37.9% (active)
22 | Cc1ccc(CC2S/C(=C(/C#N)C(=O)N3CCOCC3)N(c3ccccc3)C2=O)cc1 (configuration not stated) | 14.3% (inactive)
23 | O=C(O)C(c1ccccc1)N1C(=O)/C(=C\c2ccc(-c3cccc(Cl)c3)o2)SC1=S (configuration not stated) | 146% (active)
24 | Cc1cc(C)c(/C=C2\C(=O)Nc3ccccc32)[nH]1 | 118% (active)
25 | Cc1c(-c2ccccc2)cn2c1-c1ccc(C)n1CC2 | 47.3% (active)
26 | COc1cc(/C=C(\C#N)c2nc3ccccc3[nH]2)ccc1O | 112% (active)
27 | O=C1Nc2cc(C(=O)N3CCN(c4ccc(F)cc4)CC3)ccc2NC1CSCc1cccc(F)c1 (configuration not stated) | 116% (active)

— PubChem BioAssay AID2153 (The Scripps Research Institute Molecular Screening Center, 2009)
